Screening data (PubChem)
The list is not random: actives were taken first. Their share in the collection is about 1%.
MRP resist rev: MRP-mediated drug resistance reversal | H69AR cells + 2 uM doxorubicin, CellTiter-Glo, 72 h | differential viability (reversal), % at 10 µM | 85,000 compounds, 0.04% hits | AID 602;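 active = viability drop by adding the cancer drug above about 55%, with treated viability meeting a 40% cutoff, limit read from the data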;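 also: viability without doxorubicin minus viability with 2 µM doxorubicin for each compound; larger differential means the compound sensitizes cells more to doxorubicin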
sEH act: increases human soluble epoxide hydrolase activity; activation, % at 2 µM; P34913; 91,000 compounds, 0.04% hits; purified human sEH enzymatic activity, activator screen; in the data active = activation above about 37%
Target sequence (P34913 whole entry, looked up): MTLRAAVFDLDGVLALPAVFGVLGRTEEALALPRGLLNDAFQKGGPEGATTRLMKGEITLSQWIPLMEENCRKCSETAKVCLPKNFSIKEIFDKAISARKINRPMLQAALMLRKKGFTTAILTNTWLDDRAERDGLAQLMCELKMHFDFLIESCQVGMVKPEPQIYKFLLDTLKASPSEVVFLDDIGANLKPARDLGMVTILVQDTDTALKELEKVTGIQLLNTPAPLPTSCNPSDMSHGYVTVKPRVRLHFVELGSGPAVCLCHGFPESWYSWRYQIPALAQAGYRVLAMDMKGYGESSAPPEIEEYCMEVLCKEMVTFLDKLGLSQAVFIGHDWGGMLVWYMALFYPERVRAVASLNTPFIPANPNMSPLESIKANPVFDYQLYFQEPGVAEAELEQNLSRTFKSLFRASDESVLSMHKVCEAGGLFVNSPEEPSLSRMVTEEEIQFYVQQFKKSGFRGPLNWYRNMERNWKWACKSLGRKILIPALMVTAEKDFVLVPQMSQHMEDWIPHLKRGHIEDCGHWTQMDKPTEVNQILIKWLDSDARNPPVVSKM
SDO1 yeast rescue: compounds rescuing growth of sdo1-depleted yeast, bone marrow failure model; S. cerevisiae sdo1-depleted JHY4D growth rescue, OD600 30 h; stronger effect = higher value; pdr5 snq2 efflux-pump mutant strain; z-score at 10 µM; 140,000 compounds, 0.21% hits; AID 817;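 active = z-score above 3 at both the 24 hr and the 30 hr optical density reads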;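 also: z-score against mean and SD of all compound wells on the same plate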
sEH inhibitor: soluble epoxide hydrolase (human) inhibition; inhibition, % at 2 µM; 91,000 compounds, 0.34% hits; P34913; recombinant human sEH enzymatic activity assay; AID 707; in the data active = inhibition above about 80%
MRP1 act: MRP-1 activation. 140,000 compounds, 0.61% hits. AID 799. H69AR cells + doxorubicin, viability rescue, CellTiter-Glo. viability increase, % at 10 µM;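 active = viability gain under doxorubicin at or above a set limit, the compound median plus 3 SD, cut at about 4.7% in these data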;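 also: MRP-1 overexpressing cells given doxorubicin 25 µM after compound pretreatment; 18-22 h compound pretreatment then 72 h with doxorubicin before readout; 0% = doxorubicin-only wells and 100% = vehicle-treated cells without doxorubicin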
Phagocyt inh: inhibitors of macrophage phagocytosis; inhibition, % at 5 µM; 110,000 compounds, 0.07% hits; J774A.1 macrophage IgG-bead phagocytosis, imaging; AID 1029;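 active = inhibition above the mean of the plate negative controls plus 5 SD, cut at about 13% in these data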;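 also: phagocytic index as fraction of beads internalized from green versus red external bead signal; plate controls were DMSO negative control for no effect and cytochalasin-D positive control for full effect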
Starred values were filed as active, the others as inactive; . = no result given; [ ] = another dose, or the depositor's remark.

SMILES | MRP resist rev | sEH act | SDO1 yeast rescue | sEH inhibitor | MRP1 act | Phagocyt inh
COC(=O)C1C(=O)c2c([nH]c(C(=O)OC3CCCC3C)c2C)CC1C (stereo unspecified) | -9 | . | -1.2 | . | 1 | 0
COc1ccc(OCCN2C(=O)NC3(CCc4ccccc4C3)C2=O)cc1 (stereo unspecified) | . | . | 0.54 | . | -2 | .
Cc1cc(C)nc(NN2C(=O)/C(=C/c3ccccc3)SC2=S)n1 | . | -4 | -0.05 | 5 | 9.7* | .
COc1ccc(C2CC(c3ccc(OC)cc3)n3nc(N)nc3N2)cc1 (stereo unspecified) | -4 | . | . | . | . | 0
C/C(=N\Nc1cc(Cl)nc(C)n1)c1ccc(C)cc1 | . | 52* | . | -48 | . | .
OCCNc1nc(N2CCN(Cc3ccccc3)CC2)nc2ccccc12 | 10 | -10 | -0.42 | 10 | -1 | 0
Cc1ccc(N2C(=O)N(Cc3ccccc3C)c3ccccc3S2(=O)=O)cc1 | . | . | -1.6 | . | 2 | -2
O=C(NCc1cccnc1)Nc1cccc(NC(=O)NCc2cccnc2)c1 | 2 | . | 0.16 | . | -1 | 90*
CCOc1cc(/C=C2\SC(=Nc3ccccc3)N(c3ccccc3)C2=O)ccc1OCC(=O)O | . | . | 0.57 | . | 5.9* | 0
CCCCC(=O)Nc1ccc2oc(-c3ccncc3)nc2c1 | 2 | -43 | -0.48 | 44 | -1 | 2
COc1ccc(C(=O)Nc2nc3ccccc3[nH]2)cc1OC | 64* | 6 | 1.5 | -6 | -3 | .
CCc1nnc(NC(=O)C2COc3ccccc3O2)s1 (stereo unspecified) | 16 | 1 | 2.1 | 2 | 5.1* | .
COC(=O)C(CC(C)C)NC(=O)c1ccc([N+](=O)[O-])c(C)c1 (stereo unspecified) | . | 12 | 0.13 | -12 | 1 | .
COc1ccc(CCNC(=O)C2CCN(Cc3nc(-c4ccccc4C)oc3C)CC2)cc1OC | 4 | -36 | 0.6 | 36 | -5 | -1
CCN(CC)S(=O)(=O)c1ccc(NC(=O)C2CCCN(C(=O)c3ccc(Cl)cc3)C2)cc1 (stereo unspecified) | . | . | -0.71 | . | -1 | -9
Cc1ccccc1-c1nc(CN2CCC(C(=O)NCCC3=CCCCC3)CC2)c(C)o1 | -30 | -93 | -1.8 | 93* | -3 | -2
COC(=O)C(CC(C)C)NC(=O)CSc1nc(-c2ccccc2)c(C#N)c(=O)[nH]1 (stereo unspecified) | -13 | 2 | 3.4 | -3 | 11* | 10
Cc1ccc(S(=O)(=O)N/N=c2\oc3ccccc3cc2C(=O)Nc2cccc(C)c2)cc1 | . | . | 0.09 | . | -3 | 1
Cc1noc(C)c1COc1cccc(C(=O)NCc2ccccc2Cl)c1 | 6 | -86 | -0.92 | 86* | 0 | 0
CN(C)CCCCNCCCNC(=O)/C=N\O | 3 | 6 | 0.3 | -6 | 1 | 54*[artifact]
O=C1Nc2ccccc2CCC1Sc1nnc(-c2ccc(Cl)cc2)s1 (stereo unspecified) | 26 | 4 | -1.9 | 0 | 6.6* | .
Brc1ccc(CSc2ncn[nH]2)cc1 | -3 | -9 | 0.22 | 10 | 4.9* | 0
Nc1c2c(nc3ccn(-c4ccccc4)c(=O)c13)CCCCC2 | 6 | 14 | 0.97 | -12 | 4.9* | 0
CCN(CC)S(=O)(=O)c1cccc(C(=O)NCCc2ccccc2)c1 | -3 | -81 | . | 81* | . | .
C=CCNC(=S)NNC(=O)c1ccc(OCC)cc1 | . | 21 | 0.86 | -20 | -2 | -2
SMILES | MRP resist rev | sEH act | SDO1 yeast rescue | sEH inhibitor | MRP1 act | Phagocyt inh
O=C(Cn1c(COc2ccc(Cl)cc2)nc2ccccc21)NCC(F)(F)F | . | . | 1 | . | 5.6* | -13
C=CCNC(=O)CC(=O)N/N=C/c1cccc(C)c1 | . | . | 0.84 | . | -2 | 2
COc1cccc(/C=N/NC(=O)C(=O)N2CCCC2)c1O | . | 4 | 0.14 | -1 | 5.4* | .
COc1cccc(C2CC(=O)Nc3cc(OC)c(OC)c(OC)c32)c1OC (stereo unspecified) | 10 | -5 | 0.57 | 7 | -5 | 44*[artifact]
CCOC(=O)CSc1nnc(SCCN2C(=O)c3ccccc3C2=O)s1 | 7 | 0 | 1 | -2 | 0 | 2
CS(=O)(=O)N(Cc1ccc(C(=O)NCCSCc2ccco2)cc1)c1ccccc1 | 9 | -81 | -0.49 | 81* | -1 | -1
O=C1CSC(=S)N1N=C1CCCCCC1 | . | . | 0.86 | . | 5.9* | -6
Cc1cc2nc(-c3ccc(SCC(=O)N4CCN(C(=O)c5ccco5)CC4)nc3)[nH]c2cc1C | -9 | -81 | -0.21 | 81* | -4 | 1
Cc1cccc(OCc2nnc(SCc3cc(=O)n4cc(Br)ccc4n3)o2)c1 | 20 | . | -1.5 | . | -4 | 0
CCOc1ccccc1C1CC(=O)Nc2cc(OC)c(OC)c(OC)c21 (stereo unspecified) | 5 | -7 | 0.74 | 9 | -2 | 1
O=C(NCc1ccc2c(c1)OCO2)C1CCN(S(=O)(=O)N2CCCCC2)CC1 | . | . | 0.15 | . | -2 | 1
CCOC(=O)c1ccc(NC(=O)c2cc(OC)c(OC)c(OC)c2Br)cc1 | . | . | -0.64 | . | -2 | -5
CCOc1ccccc1C(=O)OCC(=O)Nc1ccc(OC(F)F)cc1 | . | -21 | -1.4 | 23 | 14* | 2
O=C(Cc1ccccc1[N+](=O)[O-])NCCSCc1c(F)cccc1Cl | . | -43 | -0.02 | 42 | -1 | .
CCCCCCCC1CC(CSc2ncn[nH]2)OC1=O (stereo unspecified) | 9 | 0 | -0.71 | 0 | 10* | .
O=c1[nH]c(=O)n(Cc2ccco2)c2c1C(C(F)(F)F)(C(F)(F)F)N=C(Cc1ccccc1)N2 | 12 | -7 | 1.1 | 8 | -3 | .
Cc1oc(-c2ccccc2F)nc1CN1CCC(C(=O)NC2CCCCCCC2)CC1 | -3 | -91 | 0.23 | 91* | -5 | -4
Cc1nnc(NC(=O)CSc2cn(CCNC(=O)c3ccccc3)c3ccccc23)s1 | 6 | -7 | 1.5 | 6 | -2 | 0
c1coc(C2Nc3cccc4cccc(c34)N2)c1 | -18 | -1 | -1.3 | -2 | 6.0* | -3
CC(C)(C)c1cc(S(=O)(=O)CCc2ccccn2)cc(C(C)(C)C)c1F | -10 | 3 | -1.8 | -7 | 3 | 153*
O=C1CCCC(O)=C1N=Nc1ccc2c(c1)OCO2 | . | . | 1.5 | . | 7.7* | -1
CCOC(=O)c1oc2ccccc2c1NC(=O)c1ccc2c(c1)OCO2 | -14 | 0 | -0.67 | -1 | 1 | -2
Cc1c(NC(=O)c2cc3nc(-c4ccc(Cl)cc4)cc(C(F)(F)F)n3n2)c(=O)n(-c2ccccc2)n1C | -24 | -4 | -0.42 | 4 | -7 | .
CCc1ccc(/C=C2\Oc3cc(OS(C)(=O)=O)ccc3C2=O)cc1 | . | . | -0.94 | . | 1 | .
O=C(CCN1C(=O)/C(=C/C=C/c2ccccc2)SC1=S)Nc1cccnc1 | . | . | -1.3 | . | 0 | .
COc1cc(OC)cc(-c2nnc(SCC(=O)Nc3cc(C)on3)o2)c1 | 64* | -2 | . | 1 | . | .
COc1ccc(N2C(S)=C(C#N)C(=O)NC2c2ccco2)cc1 (stereo unspecified) | . | . | 1.1 | . | 16* | -6
O=C1OC(c2ccco2)=N/C1=C\c1ccc(-c2cccc(C(F)(F)F)c2)o1 | . | . | -1.2 | . | -2 | -9
CCOC(=O)C(Oc1ccc2c(-c3ccc(OC)cc3)cc(=O)oc2c1C)c1ccccc1 (stereo unspecified) | . | 3 | -0.07 | -2 | 0 | .
